# Results: PubChem BioAssay
# Potency and affinity values are given separately. Records with an inconclusive call do not appear. Activity calls are given as the source filed them.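 The calls were made as follows, unless noted: active = signal drop whose fitted half-maximal concentration is at most twice the top valid dose, in every test run; inconclusive = mixed calls across runs, poor fit, or flat 30 to 70% inhibition; inactive = wrong direction, flat within 30%, or potency beyond limit.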
# Test: cytotoxicity in PAX8-dependent RMG-1 cells, dose response, cell-based, cherry-pick (AID 687029);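 also: cells exposed to compound for 96 hours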
# Conditions: RMG-1 viability, CellTiterGlo ATP luminescence, 96 h; series mostly up to 35 µM; activity change, negative = inhibition: at the top concentration
row,Compound,"activity change, negative = inhibition"
1,O=C(c1cccs1)N1C[C@H](O)[C@@H](n2cc(C3CC3)nn2)C[C@@H]1c1ccccc1,-7.86% (inactive)
2,Cc1csc(NC(=O)C(C)Oc2ccc(Br)cc2)n1 (configuration not stated),2.15% (inactive)
3,CCOc1ccc2c(CC)cc(=O)oc2c1OCC,-13.4% (inactive)
4,COCCNC(=O)C/C(C)=N/NC(=O)C(=O)NC1CCCCC1,45.2% (inactive)
5,Cc1ccc(NC(=O)NC(=O)COc2ccc(Cl)cc2Cl)c(C)c1,21.3% [at 16 µM] (inactive)
6,COc1ccc(C2Nc3ccccc3C(=O)N2c2ccc(F)cc2)cc1CSc1ccccn1 (configuration not stated),30.3% (inactive)
7,Cc1ccccc1Cn1cnc2ccccc2c1=O,22.7% (inactive)
8,Cc1ccc(NC(=O)C2CC(=O)N/C(=N/N=C/c3ccco3)S2)cc1C (configuration not stated),18.2% (inactive)
9,O=C(CCCC(=O)OCC(Cl)=C(Cl)Cl)Nc1ccc(F)cc1,23.2% (inactive)
10,COC(=O)CN1C(=S)N(C)C(=O)C1CC(=O)Nc1ccccc1 (configuration not stated),34.5% (inactive)
11,COc1ccc(CN2C(=O)C(CC(=O)NCCCCc3ccccc3)CC(C(=O)N3CCOCC3)=C2C)cc1 (configuration not stated),31.4% (inactive)
12,Cn1cc(/C=C(\C(=O)O)C(C(=O)O)=C2CCCCC2)c2ccccc21,-9.32% (inactive)
13,CCCCNC(=O)/C(=C/c1ccccc1)NC(C)=O,-0.688% (inactive)
14,CCOc1ccc2ccccc2c1/C=N\NC(=O)OC,38.2% (inactive)
15,O=C(NC1CCCCC1)C(c1ccc(F)cc1)N(Cc1ccco1)C(=O)CN1C(=O)c2ccccc2S1(=O)=O (configuration not stated),11.2% (inactive)
16,O=C(O)CCCNC(=O)C(c1ccccc1)c1ccccc1,8.97% (inactive)
17,CC1CCCC(NC(=O)COC(=O)c2ccccc2Sc2ccccc2C#N)C1C (configuration not stated),23.8% (inactive)
18,CN(CC(=O)Nc1cccc(F)c1)C(=O)CCCc1cccs1,-9.92% (inactive)
19,CCCCCCCCC(=O)NCCOc1ccccc1,27.9% (inactive)
20,O=C(c1ccc2c(c1)OCO2)N1CCN(c2ccc(C(F)(F)F)cn2)CC1,25% (inactive)
21,Cc1ccc(NC(=S)N(CCCN2CCOCC2)Cc2ccccn2)cc1,4.62% (inactive)
22,N/C(=N\OS(=O)(=O)c1cccc([N+](=O)[O-])c1)c1ccncc1,13.9% (inactive)

# Test: cytotoxicity in IOSE-T80 ovarian epithelial cells, dose response, selectivity assay for PAX8 inhibitor project, cell-based, cherry-pick (AID 687032;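 active = fitted half-maximal concentration for viability loss no higher than twice the top valid dose, in every repeat run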;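 also: cells exposed to compound for 96 h before reading; 0% = neutral control wells and -100% = 2 µM mitoxantrone kill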)
# Conditions: CellTiterGlo ATP luminescence, 96 h; series mostly up to 35 µM; activity change, negative = viability loss: at the top concentration
row,Compound,"activity change, negative = viability loss"
1,O=C(c1cccs1)N1C[C@H](O)[C@@H](n2cc(C3CC3)nn2)C[C@@H]1c1ccccc1,1.93% (inactive)
2,Cc1csc(NC(=O)C(C)Oc2ccc(Br)cc2)n1 (configuration not stated),3.88% (inactive)
3,CCOc1ccc2c(CC)cc(=O)oc2c1OCC,-3.6% (inactive)
4,COCCNC(=O)C/C(C)=N/NC(=O)C(=O)NC1CCCCC1,15.1% (inactive)
5,Cc1ccc(NC(=O)NC(=O)COc2ccc(Cl)cc2Cl)c(C)c1,14.6% (inactive)
6,Cc1ccccc1Cn1cnc2ccccc2c1=O,-1.71% (inactive)
7,Cc1ccc(NC(=O)C2CC(=O)N/C(=N/N=C/c3ccco3)S2)cc1C (configuration not stated),6.62% (inactive)
8,O=C(CCCC(=O)OCC(Cl)=C(Cl)Cl)Nc1ccc(F)cc1,-0.808% (inactive)
9,COC(=O)CN1C(=S)N(C)C(=O)C1CC(=O)Nc1ccccc1 (configuration not stated),14.1% (inactive)
10,COc1ccc(CN2C(=O)C(CC(=O)NCCCCc3ccccc3)CC(C(=O)N3CCOCC3)=C2C)cc1 (configuration not stated),15.7% (inactive)
11,Cn1cc(/C=C(\C(=O)O)C(C(=O)O)=C2CCCCC2)c2ccccc21,-1.95% (inactive)
12,CCCCNC(=O)/C(=C/c1ccccc1)NC(C)=O,7.89% (inactive)
13,O=C(NC1CCCCC1)C(c1ccc(F)cc1)N(Cc1ccco1)C(=O)CN1C(=O)c2ccccc2S1(=O)=O (configuration not stated),6.52% (inactive)
14,O=C(O)CCCNC(=O)C(c1ccccc1)c1ccccc1,9.42% (inactive)
15,CC1CCCC(NC(=O)COC(=O)c2ccccc2Sc2ccccc2C#N)C1C (configuration not stated),-3.01% (inactive)
16,CN(CC(=O)Nc1cccc(F)c1)C(=O)CCCc1cccs1,0.037% (inactive)
17,CCCCCCCCC(=O)NCCOc1ccccc1,8.79% (inactive)
18,O=C(c1ccc2c(c1)OCO2)N1CCN(c2ccc(C(F)(F)F)cn2)CC1,18.2% (inactive)
19,Cc1ccc(NC(=S)N(CCCN2CCOCC2)Cc2ccccn2)cc1,7.83% (inactive)
20,N/C(=N\OS(=O)(=O)c1cccc([N+](=O)[O-])c1)c1ccncc1,7.28% (inactive)

# Test: inhibitors of CMV-promoter luciferase reporter, dose response, counter-screen for Pax8 inhibitor project, cell-based, HEK293, luminescence, dry powder (AID 743020;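 active = signal-lowering compounds whose fitted half-maximal concentration is at or below twice the top tested dose in every run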;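 also: HEK293 cells stably expressing the CMV luciferase reporter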)
# Conditions: SteadyGlo luminescence, 24 h; series mostly up to 35 µM; activity change, negative = inhibition: at the top concentration
row,Compound,"activity change, negative = inhibition"
1,O=C(c1cccs1)N1C[C@H](O)[C@@H](n2cc(C3CC3)nn2)C[C@@H]1c1ccccc1,-4.6% (inactive)
2,Cc1csc(NC(=O)C(C)Oc2ccc(Br)cc2)n1 (configuration not stated),5.18% (inactive)
3,CCOc1ccc2c(CC)cc(=O)oc2c1OCC,3.51% (inactive)
4,COCCNC(=O)C/C(C)=N/NC(=O)C(=O)NC1CCCCC1,6.67% (inactive)
5,Cc1ccc(NC(=O)NC(=O)COc2ccc(Cl)cc2Cl)c(C)c1,-13% (inactive)
6,Cc1ccccc1Cn1cnc2ccccc2c1=O,1.01% (inactive)
7,Cc1ccc(NC(=O)C2CC(=O)N/C(=N/N=C/c3ccco3)S2)cc1C (configuration not stated),6.05% (inactive)
8,O=C(CCCC(=O)OCC(Cl)=C(Cl)Cl)Nc1ccc(F)cc1,-7.75% (inactive)
9,COC(=O)CN1C(=S)N(C)C(=O)C1CC(=O)Nc1ccccc1 (configuration not stated),9.69% (inactive)
10,COc1ccc(CN2C(=O)C(CC(=O)NCCCCc3ccccc3)CC(C(=O)N3CCOCC3)=C2C)cc1 (configuration not stated),-26.3% (inactive)
11,Cn1cc(/C=C(\C(=O)O)C(C(=O)O)=C2CCCCC2)c2ccccc21,-12.2% (inactive)
12,CCCCNC(=O)/C(=C/c1ccccc1)NC(C)=O,10.4% (inactive)
13,O=C(NC1CCCCC1)C(c1ccc(F)cc1)N(Cc1ccco1)C(=O)CN1C(=O)c2ccccc2S1(=O)=O (configuration not stated),0.118% (inactive)
14,O=C(O)CCCNC(=O)C(c1ccccc1)c1ccccc1,7.38% (inactive)
15,CC1CCCC(NC(=O)COC(=O)c2ccccc2Sc2ccccc2C#N)C1C (configuration not stated),12.2% (inactive)
16,CN(CC(=O)Nc1cccc(F)c1)C(=O)CCCc1cccs1,0.34% (inactive)
17,CCCCCCCCC(=O)NCCOc1ccccc1,11.8% (inactive)
18,O=C(c1ccc2c(c1)OCO2)N1CCN(c2ccc(C(F)(F)F)cn2)CC1,-1.69% (inactive)
19,Cc1ccc(NC(=S)N(CCCN2CCOCC2)Cc2ccccn2)cc1,3.55% (inactive)
20,N/C(=N\OS(=O)(=O)c1cccc([N+](=O)[O-])c1)c1ccncc1,5.51% (inactive)
